Source: PubChem BioAssay (National Center for Advancing Translational Sciences (NCATS))
Hits are enriched below; roughly 1.3% of the tested compounds scored in any of these assays.
EPAC1 antagonist = qHTS for Antagonist of cAMP-regulated guanine nucleotide exchange factor 3 (EPAC1): primary screen; Rap guanine nucleotide exchange factor 3 (Homo sapiens), O95398; 0.14% of 360,000 active; AID 720709, 2013; Potency, µM (doses to about 115 µM), without a hit: top-dose activity change, negative = inhibition, most hits filed as inhibitors; EPAC1 GEF assay, Rap1b-BODIPY-GDP exchange fluorescence;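 also: plate controls were vehicle for no effect and positive control for full effect; nearly all actives have a fitted effect of over 50% in size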
EPAC2 antagonist = qHTS for Antagonist of cAMP-regulated guanine nucleotide exchange factor 2 (EPAC2): primary screen. EPAC2 GEF exchange of Rap1B-BODIPY-GDP, fluorescence. Potency, µM (top dose mostly 114 µM), without a hit: at the highest dose activity, negative = inhibition, most hits filed as inhibitors. 0.18% of 360,000 active. AID 720708, 2013; also: % is scaled to controls: 0 for no effect and ±100 for the full control effect; nearly all actives have a fitted effect of over 45% in size
EPAC2 ag = qHTS for Agonist of cAMP-regulated guanine nucleotide exchange factor 4 (EPAC2): primary screen; Rap guanine nucleotide exchange factor 4 (Homo sapiens), Q8WZA2; EPAC2 activation, biochemical qHTS; response scale: 100% = 6.5 mM cAMP response; Potency, µM (top dose mostly 154 µM), without a hit: at the highest dose activation, actives largely listed as activators; 0.079% of 360,000 active; AID 720711, 2013; also: nearly all actives have a fitted effect of over 50% in size
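Exchange assay: 100 nM EPAC2 with 250 nM Rap1B-BODIPY-GDP and 50 uM GDP. Fluorescence (ex 480/em 540 nm) read every 5 min for 30 min at room temperature. Data normalized to 6.5 mM cAMP as agonist control.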
USP1-UAF1 inh = Inhibitors of USP1/UAF1: Primary Screen; Ubiquitin carboxyl-terminal hydrolase 1 (Homo sapiens), O94782; recombinant USP1/UAF1, Ub-Rhodamine cleavage fluorescence; Potency, µM (top dose mostly 57.1 µM), inactives show at the highest dose activity change, negative = inhibition, most hits filed as inhibitors; 0.23% of 390,000 active; also: % is scaled to controls: 0 for no effect and ±100 for the full control effect; nearly all actives have a fitted effect of over 60% in size
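1 nM enzyme complex + cpd, 15 min RT; start with Ub-Rho 150nM final; kinetic fluorescence ex 480/em 540, 6 reads q60 s. Buffer 50mM HEPES pH 7.8, 0.5mM EDTA, 0.1 mg/ml BSA, 1mM TCEP, 0.01% Tween-20.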
ALOX12 inh = Primary qHTS assay for inhibitors of human arachidonate 12S-lipoxygenase (ALOX12): Round 2 | Polyunsaturated fatty acid lipoxygenase ALOX12 (Homo sapiens), P18054 | purified 12hLO, xylenol orange hydroperoxide absorbance | Potency, µM (titrated, usually from 108 µM), for inactives: at the highest dose activity change, negative = inhibition, usual class: inhibitors | 1.1% of 580,000 active | AID 1671190, 2021; also: % is scaled to controls: 0 for no effect and ±100 for the full control effect
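Purified human 12hLO (150 nM final) in 25 mM Hepes, 0.01% Triton X-100, pH 7.0 was preincubated 15 min at room temperature with compound. Then 40 uM arachidonic acid was added, 30 min. Hydroperoxide was read by Fe-XO absorbance ratio 573/405 nm.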
EPAC1 ag = qHTS for Agonist of cAMP-regulated guanine nucleotide exchange factor 3 (EPAC1): primary screen | EPAC1 agonist qHTS, biochemical assay; response scale: 100% = response to 6.5 mM cAMP | Potency, µM (highest dose often 154 µM), without a hit: top-dose activation, usual class: activators | 0.073% of 360,000 active | AID 720707, 2013; also: nearly all actives have a fitted effect of over 60% in size
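Nucleotide exchange by EPAC1 (100 nM) on Rap1B–BODIPY-GDP (250 nM) in the presence of 50 uM GDP is tracked fluorescently at 480/540 nm over 30 min. Signals are normalized to a 6.5 mM cAMP control.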
An asterisk follows results filed as active; ? = inconclusive; . = no result given; + = active, no number; [ ] = dose if it differs, or a comment. Calls follow the shape of the dose curve; as a rule, active = well fitted curve in the direction sought with a large enough effect; inconclusive = small, poorly fitted or top-dose-only effect, or another doubt; inactive = no such curve, though single readings can be large; an effect the other way counts as inactive or inconclusive. Potency is read from the fitted curve at half-maximal effect.

SMILES	EPAC1 antagonist	EPAC2 antagonist	EPAC2 ag	USP1-UAF1 inh	ALOX12 inh	EPAC1 ag
CC1CCN(C(=O)c2cc3c(s2)CCN(C(=O)c2ccc(Cl)cc2)C3)CC1	.	.	.	.	-4%	.
CC(C)CN1C(=O)/C(=C/c2ccco2)NC1=S	-5%	7%	-2%	-10%	28µM*	-2%
COc1cccc(C(=O)NC(=S)Nc2ccc(N3CCCC3)cc2)c1	-12%	-8%	16%	-16%	?	17%
Oc1ccccc1CNc1cnc2ccccc2c1	-3%	2%	12%	-3%	?	4%
CCc1ccc2nc(N(CCN(C)C)C(=O)c3ccc4ncsc4c3)sc2c1	1%	-6%	15%	-18%	35µM*	4%
Cc1cccn2c(=O)c3cc(C#N)c(=NC(=O)c4ccccc4)n(Cc4ccco4)c3nc12	89µM*	?	-7%	-18%	7.1µM*	0%
COC(=O)c1c(C)c2c(C)cc3ccccn3c-2c1C(=O)OC	2%	11µM*	-9%	-5%	0%	-6%
COc1ccc(/C=C/C(=O)c2ccc(C(=O)O)s2)c(OC)c1	.	.	.	.	-47%	.
Cc1ccc(C2CCCN2S(=O)(=O)c2ccc(C)cc2)cc1 (centres undefined)	.	.	.	.	13%	.
CCN(C(=O)c1cccs1)C1CC1	.	.	.	.	-16%	.
CCNc1ncc2nc(CCc3ccccc3)c(=O)n(C[C@H]3CCCO3)c2n1	.	.	.	.	7.1µM*	.
COc1cc2c(cc1OC)C(C)N(C(=O)c1ccc(F)cc1F)CC2 (centres undefined)	.	.	.	.	10%	.
Cc1cccn2c(=O)c3cc(C#N)c(=NC(=O)c4ccco4)n(Cc4ccco4)c3nc12	-9%	13%	-5%	5%	?	-7%
O=c1[nH]c(C2CCN(Cc3cccc(-c4cccs4)c3)CC2)nc2ccc(F)cc12	.	.	.	.	20%	.
CCN1C(=O)[C@H]2[C@@H](c3ccc(-c4ccc(Cl)c(Cl)c4)c(OC)c3)N[C@@](C)(C(=O)OC)[C@H]2C1=O	-8%	-9%	3%	-26%	?	2%
Cc1cc(O)c(C(C)C)cc1N=Cc1ccc([N+](=O)[O-])cc1	16%	3%	7%	?	?	3%
Cc1ccc2c(=O)c(-c3nc(-c4cccc(F)c4)no3)cn(CC(=O)NCc3ccco3)c2n1	.	.	.	.	10µM*	.
COC(=O)CSc1nc2sc3c(c2c(=O)n1-c1ccc(C)cc1)CC(C(C)C)OC3 (centres undefined)	.	.	.	+	-13%	.
O=C(CN1CCC(Cc2ccccc2)CC1)N1CCc2ccccc2C1	-22%	0%	6%	-16%	1µM*	0%
Cc1ccc(-c2cc(C(=O)Nc3ccc(F)cc3)c3ccccc3n2)o1	.	.	.	.	3.2µM*	.
O=C(Nc1ccc2nc(-c3ccco3)c(-c3ccco3)nc2c1)N1CCN(c2ccccn2)CC1	35µM*	-14%	2%	-15%	?	2%
O=c1c(O)c(-c2cccs2)oc2ccccc12	-18%	6%	?	?	-2%	11%
COc1ccc(OC)c(CCNC(=O)NCc2noc3ccccc23)c1	.	.	.	.	20%	.
Cc1cccc(NC(=O)CSc2nc3cc([N+](=O)[O-])ccc3o2)c1	.	.	.	.	32µM*	.
Cc1ccc(C)c(-n2c3nc(=O)[nH]c(=O)c-3cc3cc([N+](=O)[O-])ccc32)c1	56µM*	-15%	13%	?	?	4%
SMILES	EPAC1 antagonist	EPAC2 antagonist	EPAC2 ag	USP1-UAF1 inh	ALOX12 inh	EPAC1 ag
Cc1ccc(/C=N/c2sc3c(c2C#N)CCCCC3)o1	0%	11%	13%	-16%	?	7%
CCNC(=O)COc1ccc(-c2noc(-c3ccccc3)n2)cc1OC	.	.	.	.	3%	.
CCN(Cc1ccccc1)C(=S)Nc1ccccc1C	.	.	.	.	-23%	.
COCc1n[nH]c(=S)n1Cc1ccc(Cl)cc1	.	.	.	.	16µM*	.
O=S(=O)(Cc1ccc(F)cc1)Cc1nc2ccccc2s1	.	.	.	.	-14%	.
CC(=O)NCC(=O)N(c1ccc(C)cc1)C1(C(=O)Nc2c(C)cccc2C)CCCCC1	.	.	.	.	3%	.
COc1ccc(-c2nc(NC(=O)c3ccco3)sc2C)cc1	?	-28%	19%	-2%	?	8%
CCN1CCN(c2nc3ncn(CC(=O)Nc4ccc(F)c(C)c4)c(=O)c3s2)CC1	.	.	.	.	-2%	.
Cc1cc(OC(=O)c2cccc(C)c2C)ccc1C(C)C	.	.	.	.	1%	.
Cc1ccc(CNC(=O)c2ccccc2NC(=O)Cn2cnc3c2c(=O)n(C)c(=O)n3C)cc1	.	.	.	.	-26%	.
COc1ccc(S(=O)(=O)N2CCC[C@H]2C(=O)N2CCC[C@H]2C(=O)NCc2ccccc2)cc1C	20%	47µM*	1%	.	-1%	-10%
CCCCCCCCCCS(=O)CCC(=O)O (centres undefined)	.	.	.	.	-6%	.
Cc1ccc(NC2=CC(=O)C(=O)c3ccccc32)c(C)c1	-20%	15%	1%	32µM*	285%	0%
C/C(=N\NC(=S)Nc1ccccc1C)c1cc2ccccc2o1	-11%	4%	9%	-25%	20µM*	10%
COCCn1c(=S)[nH]c2sc3c(c2c1=O)CCC(C)C3 (centres undefined)	?	-14%	0%	-2%	?	4%
Cc1noc(-c2ccc(OC3CN(C(=O)Cc4cccs4)C3)cc2)n1	.	.	.	.	7.1µM*	.
CC(=O)N1CCC2(CC1)Oc1ccc(Br)cc1C1CC(c3cccnc3)=NN12 (centres undefined)	.	.	.	.	-7%	.
COc1ccc2oc(=O)c(/C(C)=N/Nc3ccccc3)cc2c1	-19%	-15%[57.1 µM]	9%	-5%	32µM*	-6%
COc1ccc(CN(C)C(=O)C2CCN(C(=O)c3ccc(OC)c4ccccc34)CC2)cc1	.	.	.	.	2%	.
CC(=O)Nc1ccc(NC(=S)NC(=O)c2ccc(Cl)cc2)cc1	.	.	.	.	5.6µM*	.
CC1CCC(Nc2ccc3cc(S(=O)(=O)N4CCCC4)ccc3n2)CC1 (centres undefined)	.	.	.	.	8.9µM*	.
CCCC(C)NC(=O)CSc1nc2cc(Cl)ccc2s1 (centres undefined)	.	.	.	.	6%	.
